# Source: PubChem (several laboratories)
# EBV gp42 block = Epstein-Barr virus gp42 inhibitors, primary screen, biochemical, uHTS, fluorescence polarization | Glycoprotein 42 (Epstein-Barr virus (strain AG876)), Q1HVG2 | Fluorescence polarization binding assay, mP read-out | inhibition, % (tested at 21.74 µM) | actives 0.42% (n = 220,000); in the data active means inhibition above about 50%
# Target sequence (Q1HVG2 whole entry, looked up): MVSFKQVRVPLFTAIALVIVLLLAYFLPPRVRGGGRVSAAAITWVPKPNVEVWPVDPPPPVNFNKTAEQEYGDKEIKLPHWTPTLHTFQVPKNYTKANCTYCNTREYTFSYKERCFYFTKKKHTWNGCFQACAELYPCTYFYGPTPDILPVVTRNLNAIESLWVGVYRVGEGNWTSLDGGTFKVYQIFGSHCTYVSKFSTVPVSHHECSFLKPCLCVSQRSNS
# E coli Lon inh = inhibitors of E. coli Lon protease, primary screen, biochemical, fluorescence polarization; P0A9M0; purified E. coli Lon protease; inhibition, % at 7.94 µM; actives 0.42% (n = 360,000); AID 602123, 2011; in the data active means inhibition above about 13%, passing the limit was not always enough;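 further: 0% = enzyme with probe and DMSO and 100% = no enzyme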
# C-LANA FP = inhibitors of KSHV C-LANA binding to DNA, primary screen, biochemical, fluorescence polarization, FAM-LBS DNA, MBP-C-LANA, single point; inhibition, % at 9 µM; actives 0.078% (n = 340,000);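 active means highest replicate inhibition at or above 60% at 9 µM, even if other replicates fall short; inactive means all replicates below 60% inhibition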;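 further: 0% = neutral control wells and 100% = 4 µM acridine orange control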
# GLD-1 RNA inh = GLD-1/TGE RNA complex disruptors, primary screen, biochemical, fluorescence polarization | Female germline-specific tumor suppressor gld-1 (Caenorhabditis elegans), Q17339 | purified GLD-1 + fluorescein TGE RNA | AID 2280, 2010 | inhibition, % at 5.96 µM | actives 0.44% (n = 320,000);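 active means percent inhibition above a per-plate cutoff, the plate mean of test compounds plus 3 SD, cut at about 30% in these data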;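 further: 0% = DMSO wells with GLD-1 and probe and 100% = wells lacking GLD-1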
# LANA-H2A inh = blockers of LANA interaction with H2A/H2B – biochemical, FP readout, HTS, primary screen. AID 2629, 2010. cell-free LANA-H2A/H2B peptide, fluorescence polarization. actives 0.6% (n = 320,000). Protein LANA1 (Human herpesvirus 8 type P (isolate GK18)), Q9QR71. inhibition, % (no concentration beside the values); in the data active means inhibition mostly above about 10%, no sharp cut-off; inactive means mostly below about 6.7%
# Keap1-Nrf2 PPI = Keap1-Nrf2 protein-protein interaction inhibitors, primary screen, biochemical, fluorescence polarization, single point. Kelch-like ECH-associated protein 1 (Homo sapiens), Q14145. Keap1 Kelch-Nrf2 peptide fluorescence polarization, 1536-well. inhibition, % at 9.4 µM. actives 0.15% (n = 340,000). AID 504523, 2011; in the data active means inhibition above about 12%;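 further: human Keap1 Kelch domain with fluorescein labeled Nrf2 9mer peptide probe; 0% = neutral control wells and 100% = peptide positive control; higher means more block of Keap1 binding to Nrf2 peptide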
# Numbers without * were called inactive; / = no result given; + = active, no number. An excerpt weighted towards active compounds, which were near 1.5% of everything screened.
SMILES,EBV gp42 block,E coli Lon inh,C-LANA FP,GLD-1 RNA inh,LANA-H2A inh,Keap1-Nrf2 PPI
Cc1cc(C)c(NC(=O)COC(=O)C2=COCCO2)c(Cl)c1,/,-5,1,0,-4,-2
NC(=O)C1CCN(c2nc(-c3cccnc3)cs2)CC1,/,-6,18,4,3,13*
CC(C)[C@H](NC(=O)c1c(F)cccc1F)C(=O)OCC(=O)NC(=O)NC1CCCC1,/,-5,0,9,14*,-4
CCOc1ccc(N(CC(=O)Nc2cc(C)cc(C)c2)S(C)(=O)=O)cc1,/,-6,0,-1,0,2
CSc1ccccc1NC(=O)Cn1ccsc1=N,-18,-7,0,3,11*,4
CCN(CC)CCCN1C(=O)C(=O)/C(=C(/O)c2ccccc2)C1c1cc(OC)ccc1OC (stereo unspecified),/,-2,1,0,17*,-3
Cc1ccccc1-c1cc(=O)c2c(O)cccc2o1,-21,-4,0,1,10,-5
Cn1ccc2c(N3CCCCCC3)cc3c(c21)C1CCC3O1 (stereo unspecified),/,-9,/,/,/,/
O=C1NC[C@@H](CCCCN2CCN(CCc3ccccc3)C(=O)C2=O)N(CCc2ccc(O)cc2)C1=O,/,-6,/,/,/,/
COCCNc1nnnc2c1sc1nc(N3CCOCC3)c3c(c12)CCCC3,3,/,/,/,/,/
CCN(CC)S(=O)(=O)c1ccc(C(=O)N2CCN=C2SCc2cccnc2)cc1,-3,-9,-1,-1,26*,-3
CC(=O)OC1CSc2nc3ccccc3n2C1 (stereo unspecified),-17,3,0,0,-2,-1
CCC1c2ccc(C)n2CCN1C(=O)Nc1cc(Cl)ccc1OC (stereo unspecified),-21,4,13,38*,-2,9
COC(=O)c1cc(NC(=O)c2cc3ccccc3o2)cc(C(=O)OC)c1,/,8,1,8,16*,-6
COCc1ccc(C(=O)N2CCCCC2C(=O)Nc2ccc(-n3nc(C)cc3C)cc2)o1 (stereo unspecified),/,-10,-1,5,5,1
CC1CC(=O)NN=C1c1ccc(N(C)C)c([N+](=O)[O-])c1 (stereo unspecified),4,-3,0,6,-2,-3
Cc1cc(Br)cn2c(Cc3cccc(F)c3)c(-c3ccc(F)cc3)nc12,/,4,/,/,/,/
CCCS(=O)(=O)c1ncc(Cl)c(C(=O)Nc2ccc(S(=O)(=O)Nc3ncccn3)cc2)n1,/,5,0,2,1,42*
C[C@@H]1CCCCO[C@@H](CN(C)CC2CC2)[C@@H](C)CN([C@H](C)CO)C(=O)c2cc(N(C)C)ccc2O1,/,-8,/,/,/,/
CN(C)c1ccc(/C=N/N(CCO)C2=NS(=O)(=O)c3ccccc32)cc1,/,17,24,36*,24,-34
O=C(COC(=O)c1ccc(O)cc1O)c1ccc2c(c1)OCO2,/,3,-2,4,56*,0
CCOc1ccc(N(CC(=O)NCc2cccc(OC)c2)S(=O)(=O)c2c(C)noc2C)cc1,-12,-11,-2,1,-6,-2
O=C(OCCN1C(=O)c2ccccc2C1=O)c1cc(S(=O)(=O)N2CCOCC2)ccc1F,-20,11,1,-2,1,-10
COC(=O)c1cc(NC(=O)c2ccccc2F)cc(C(=O)OC)c1,-7,-5,1,-1,22*,0
O=C1c2cccc(O)c2C(=O)c2c(O)cccc21,26,/,/,92*,-7,/
SMILES,EBV gp42 block,E coli Lon inh,C-LANA FP,GLD-1 RNA inh,LANA-H2A inh,Keap1-Nrf2 PPI
CN1C(=O)C(O)(CC(=O)/C=C/c2ccco2)c2cc(Br)ccc21 (stereo unspecified),-7,-8,-1,3,1,-4
Cc1nc2ccccn2c1C(=O)NN,-12,-3,7,6,-5,4
O/C=c1\ccc2cccc3nc(C(F)(F)F)nc1c23,/,-88,16,37*,1,-10
CCN(CC)c1ccc2cc(NC(=O)CCC(=O)O)c(=O)oc2c1,74*,24,33,75*,1,8
CC1(C)C(c2cccs2)=[N+]([O-])C2(CCCCC/C2=N\O)N1O (stereo unspecified),5,-1,-1,2,13*,1
CNC(=S)NN(c1ccccc1)c1ccccc1,84*,-2,1,2,-2,-9
COc1cc(OC)cc(C(=O)NCC2CCCN(C(=O)c3csc(C)n3)C2)c1 (stereo unspecified),/,9,0,-4,0,0
CNc1ccc(-c2cc(OC)ccc2OC)cn1,/,2,/,/,/,/
CNC[C@H](NC[C@@H](NCCCc1ccccc1)c1ccccc1)[C@H](C)O,/,-4,1,7,2,0
CC(Sc1nnc(C2CC2)n1C1CC1)C(=O)Nc1cccc(S(=O)(=O)N(C)C)c1 (stereo unspecified),/,11,-1,-6,+,-1
CC(C)(C)c1ccc(Cn2c(=N)n(CC(O)c3ccco3)c3ccccc32)cc1 (stereo unspecified),-4,-25,0,-12,18*,-7
O=C(Cn1cnc2c(OCc3ccccc3)ncnc21)NCCCc1ccccc1,/,-2,0,0,2,-3
CSc1nc(SCC(=O)O)c2sc3nc(-c4ccccc4)c4c(c3c2n1)CCC4,53*,-2,26,/,/,-50
COC(=O)C1=C(C)NC(=O)/C1=C\N(C)C,12,24,3,68*,0,0
CCc1ccc2oc(=O)cc(CN3CCC(C)CC3)c2c1,-10,2,0,8,21*,-10
O=C(CCN1C(=O)[C@@H]2Cc3ccccc3CN2C1=O)N[C@@H](Cc1ccccc1)C(=O)O,/,-11,1,4,1,-1
N#Cc1ccc(S(=O)(=O)N2CCCCC2c2cc(C(=O)NCc3ccccc3)no2)cc1 (stereo unspecified),/,-9,/,/,/,/
COc1ccc2c(CC(=O)O)cc(=O)oc2c1,-10,1,1,-3,0,-1
Cc1c(C(=O)NCc2ccc3c(c2)OCCO3)sc(=O)n1Cc1ccc(S(=O)(=O)N(C)C)cc1,/,-2,/,/,/,/
Cc1ccc(C)c(NS(=O)(=O)c2ccc(OCC(=O)NCc3ccccn3)cc2)c1,-9,-12,-1,4,7,-2
